# PubChem BioAssay (NCATS)
# Where “and” joins values, the source holds several entries; their conditions need not be identical. Equal entries are not always repeated. Values without a mark were called inactive. Records with an inconclusive call do not appear. Calls of active or inactive are those of the source. Unless noted, calls come from the whole dose curve; as a rule, active = well fitted curve in the direction sought with a large enough effect; inconclusive = small, poorly fitted or top-dose-only effect, or another doubt; inactive = no such curve, though single readings can be large; an effect the other way counts as inactive or inconclusive.
# Assays:
# [1] = target: Retinoic acid receptor RXR-alpha (Homo sapiens) (UniProt P19793); test: qHTS assay for small molecule antagonists of retinoid X receptor alpha signaling (AID 588546; active = well fitted inhibition curve with a large enough effect in the signal ratio, with a control signal flat, not every such curve was filed as active; the % refers to the signal ratio;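 note: cells stimulated with 9-cis-retinoic acid as agonist; % is set by controls: 0 for no effect and ±100 for the full control effect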); settings: HEK293T RXRa-UAS-bla, beta-lactamase ratio, antagonist mode
# Retinoic acid receptor RXR-alpha (Homo sapiens), sequence (P19793 whole entry, looked up): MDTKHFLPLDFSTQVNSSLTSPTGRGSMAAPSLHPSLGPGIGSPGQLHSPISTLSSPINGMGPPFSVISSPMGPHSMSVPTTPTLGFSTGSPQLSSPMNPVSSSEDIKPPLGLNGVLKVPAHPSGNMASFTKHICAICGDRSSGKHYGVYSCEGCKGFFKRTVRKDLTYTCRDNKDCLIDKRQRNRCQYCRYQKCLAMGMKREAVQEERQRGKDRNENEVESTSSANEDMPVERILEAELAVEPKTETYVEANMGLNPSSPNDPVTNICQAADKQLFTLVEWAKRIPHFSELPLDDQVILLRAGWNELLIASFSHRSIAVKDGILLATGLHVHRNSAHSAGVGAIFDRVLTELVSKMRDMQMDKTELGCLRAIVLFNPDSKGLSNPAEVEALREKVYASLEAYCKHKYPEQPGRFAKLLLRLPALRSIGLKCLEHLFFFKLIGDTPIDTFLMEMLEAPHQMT
# How it was run: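 Beta-lactamase reporter inhibition, read as CCF4 fluorescence ratio (ex 405, em 460/530 nm) after 2 h at RT. HEK293T UAS-bla cells, 2500/well, were stimulated with 9-cis-RA at 500 or 100 nM final alongside test compound for 18 h at 37 C.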
# [2] = target: Thyroid hormone receptor beta (Homo sapiens) (UniProt P10828); test: qHTS assay for small molecule antagonists of thyroid hormone receptor beta signaling (AID 588547; active = well fitted inhibition curve with a large enough effect in the signal ratio, with a control signal flat, not every such curve was filed as active; the % refers to the signal ratio;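 note: cells stimulated with 0.4 nM T3 agonist during compound exposure; % is set by controls: 0 for no effect and ±100 for the full control effect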); settings: TR-UAS-bla HEK293, beta-lactamase ratio, antagonist mode, 18 h
# Thyroid hormone receptor beta (Homo sapiens), sequence (P10828 whole entry, looked up): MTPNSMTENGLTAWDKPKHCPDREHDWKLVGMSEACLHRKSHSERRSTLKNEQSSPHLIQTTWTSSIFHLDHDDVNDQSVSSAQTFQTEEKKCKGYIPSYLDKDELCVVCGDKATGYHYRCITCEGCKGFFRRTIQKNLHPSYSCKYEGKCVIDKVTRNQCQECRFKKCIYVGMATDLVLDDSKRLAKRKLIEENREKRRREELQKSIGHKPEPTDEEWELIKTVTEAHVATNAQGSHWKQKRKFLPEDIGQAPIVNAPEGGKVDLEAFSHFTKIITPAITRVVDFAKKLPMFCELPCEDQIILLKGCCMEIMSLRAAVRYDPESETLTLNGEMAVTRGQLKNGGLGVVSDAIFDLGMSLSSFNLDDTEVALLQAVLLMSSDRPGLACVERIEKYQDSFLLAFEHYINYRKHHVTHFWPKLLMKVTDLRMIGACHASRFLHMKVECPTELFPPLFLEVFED
# How it was run: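 TR-UAS-bla GripTite HEK293 cells in 2% charcoal/dextran FBS medium were preincubated 4 h at 37 C, given compound (0.59 nM to 92 uM) plus 0.4 nM T3 (final) for 18 h, then CCF4 for 2 h at RT; Hill fit gave IC50.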
# [3] = target: Voltage-gated inwardly rectifying potassium channel KCNH2 (Homo sapiens) (UniProt Q12809); test: qHTS Assay for Small Molecule Inhibitors of the Human hERG Channel Activity (AID 588834); settings: U2OS BacMam hERG, FluxOR thallium flux fluorescence; series mostly up to 46.1 µM;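 note: lower thallium flux fluorescence means stronger hERG block; nearly all actives have a fitted effect of over 50% in size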; note: potency is the fitted concentration of half-maximal effect
# Voltage-gated inwardly rectifying potassium channel KCNH2 (Homo sapiens), sequence (Q12809 whole entry, looked up): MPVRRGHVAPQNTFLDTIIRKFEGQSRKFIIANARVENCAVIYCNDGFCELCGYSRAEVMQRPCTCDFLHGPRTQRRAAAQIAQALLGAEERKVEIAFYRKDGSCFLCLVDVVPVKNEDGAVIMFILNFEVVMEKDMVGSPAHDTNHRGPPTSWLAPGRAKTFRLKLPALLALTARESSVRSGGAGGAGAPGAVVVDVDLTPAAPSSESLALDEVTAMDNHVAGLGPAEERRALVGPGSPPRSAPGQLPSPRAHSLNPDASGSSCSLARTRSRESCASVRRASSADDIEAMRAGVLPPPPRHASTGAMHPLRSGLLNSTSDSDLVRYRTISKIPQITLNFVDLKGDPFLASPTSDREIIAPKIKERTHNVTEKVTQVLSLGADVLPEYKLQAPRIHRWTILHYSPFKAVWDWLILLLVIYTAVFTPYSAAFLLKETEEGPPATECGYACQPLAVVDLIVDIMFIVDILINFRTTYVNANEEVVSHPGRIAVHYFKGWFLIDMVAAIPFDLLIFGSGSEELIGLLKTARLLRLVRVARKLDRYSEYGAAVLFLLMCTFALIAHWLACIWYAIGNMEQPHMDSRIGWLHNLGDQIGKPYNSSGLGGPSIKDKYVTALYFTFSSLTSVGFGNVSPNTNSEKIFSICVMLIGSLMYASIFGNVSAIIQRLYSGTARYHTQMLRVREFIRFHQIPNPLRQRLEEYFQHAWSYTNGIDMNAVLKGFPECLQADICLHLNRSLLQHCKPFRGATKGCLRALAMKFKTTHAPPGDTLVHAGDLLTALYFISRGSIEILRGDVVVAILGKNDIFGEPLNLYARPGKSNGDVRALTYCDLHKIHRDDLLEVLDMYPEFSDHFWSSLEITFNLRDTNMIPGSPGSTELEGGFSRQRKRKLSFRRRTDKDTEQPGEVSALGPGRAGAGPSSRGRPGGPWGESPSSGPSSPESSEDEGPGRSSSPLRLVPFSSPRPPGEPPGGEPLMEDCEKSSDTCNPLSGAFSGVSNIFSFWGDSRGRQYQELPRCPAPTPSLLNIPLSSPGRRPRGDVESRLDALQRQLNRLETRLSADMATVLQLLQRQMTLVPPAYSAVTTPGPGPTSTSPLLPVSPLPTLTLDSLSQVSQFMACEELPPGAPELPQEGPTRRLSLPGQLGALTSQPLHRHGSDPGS
# How it was run: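 Concentration-response qHTS measuring drop in thallium-sensitive dye signal. U2OS cells carrying BacMam hERG; compound exposure ~10 min, then stimulation buffer and 2 min read at 1 sec intervals.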
# [4] = target: Luciferin 4-monooxygenase (Photinus pyralis) (UniProt P08659); test: Biochemical firefly luciferase enzyme assay for NPC (AID 624030); note: nearly all actives have a fitted effect of over 70% in size; note: potency is the fitted concentration of half-maximal effect; settings: purified P. pyralis luciferase, luminescence, 5 min; series mostly up to 58.6 µM
# Luciferin 4-monooxygenase (Photinus pyralis), sequence (P08659 whole entry, looked up): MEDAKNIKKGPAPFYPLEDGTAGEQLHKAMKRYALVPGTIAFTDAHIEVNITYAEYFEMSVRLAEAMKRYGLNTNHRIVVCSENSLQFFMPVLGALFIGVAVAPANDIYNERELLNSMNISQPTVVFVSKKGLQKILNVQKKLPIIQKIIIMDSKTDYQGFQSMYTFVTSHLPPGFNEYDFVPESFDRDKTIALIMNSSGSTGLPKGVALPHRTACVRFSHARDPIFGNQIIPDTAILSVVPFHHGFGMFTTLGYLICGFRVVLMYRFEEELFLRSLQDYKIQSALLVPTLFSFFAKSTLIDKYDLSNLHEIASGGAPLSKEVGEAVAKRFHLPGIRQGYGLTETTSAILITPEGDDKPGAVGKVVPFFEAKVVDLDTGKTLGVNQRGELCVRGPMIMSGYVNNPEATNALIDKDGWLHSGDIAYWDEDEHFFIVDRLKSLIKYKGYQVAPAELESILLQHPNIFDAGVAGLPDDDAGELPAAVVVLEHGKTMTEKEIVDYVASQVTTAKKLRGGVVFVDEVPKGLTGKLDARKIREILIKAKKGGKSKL
# How it was run: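 Counter-screen for direct inhibition of the luciferase enzyme by approved-drug library compounds, run at 10 nM enzyme in 50 mM Tris acetate (final). Luminescence was read within 5 min of enzyme-buffer addition and normalized to PTC124 versus DMSO (0%).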
# [5] = S16 Schwann cell viability assay (CellTiter-Glo assay) (AID 624031); settings: S16 rat Schwann cells viability, 24 h; series mostly up to 57.5 µM;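 note: native untransfected S16 rat Schwann cells; cellular ATP luminescence as a viability measure; plate controls were DMSO-treated cells for no effect and cell-free wells for full effect; nearly all actives have a fitted effect of over 70% in size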
# How it was run: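 Concentration-effect curves come from CellTiter-Glo luminescence of S16 rat Schwann cells after 24 h compound exposure. Each reading was normalized to DMSO wells (0%) and wells without cells, and curves were ranked by r2 and response magnitude.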
# [6] = S16 Schwann cell PMP22 intronic element firefly luciferase assay (AID 624032); settings: S16 rat Schwann cells, PMP22 element FLuc, 24 h; series mostly up to 57.5 µM; note: nearly all actives have a fitted effect of over 30% in size; note: potency is the fitted concentration of half-maximal effect
# How it was run: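 Rat S16 Schwann cells stably carrying a PMP22 intronic element-driven Fluc reporter were seeded overnight, then exposed to compounds for 24 h at 37 °C. Luminescence was normalized to PTC124 (positive control) and DMSO (0% activity).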
# [7] = qHTS assay for small molecule agonists of the antioxidant response element (ARE) signaling pathway (AID 651741; active = well fitted activation curve with a large enough effect in the signal ratio; the % refers to the signal ratio; note: potency is the fitted concentration of half-maximal effect; for activation: % of control where 0% means no effect); settings: HepG2 ARE-bla reporter, beta-lactamase FRET ratio, 16 h; series mostly up to 96 µM
# How it was run: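 ARE-bla HepG2 cells (beta-lactamase reporter under ARE control) were plated at 2,000 cells/well, preincubated 5 h at 37 C/5% CO2, then treated with DMSO-dissolved compounds for 16 h at 37 C; LiveBLAzer B/G FRET substrate added, fluorescence read after 2 h at room temperature.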
# [8] = qHTS assay for small molecule activators of the p53 signaling pathway (AID 651743; active = well fitted activation curve with a large enough effect in the signal ratio, not every such curve was filed as active; the % refers to the signal ratio; note: % of control where 0% means no effect); settings: HCT-116 p53RE-bla, beta-lactamase FRET ratio, 16 h; activation: stronger effect = higher value
# How it was run: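 p53RE-bla HCT-116 cells with a stably integrated beta-lactamase reporter under p53 response elements were plated, rested 5 hours at 37 C/5% CO2, then exposed to compounds in DMSO for 16 hours at 37 C. LiveBLAzer B/G FRET substrate was read after 2 hours at room temperature.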
# [9] = target: Glutaminase kidney isoform, mitochondrial (Homo sapiens) (UniProt O94925); test: qHTS for Inhibitors of Glutaminase (GLS): LOPAC Validation (AID 624146); settings: glutaminase enzyme activity inhibition; series mostly up to 46.1 µM;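 note: glutamate product detected by oxidase and peroxidase coupled Amplex red fluorescence gain; % is set by controls: 0 for no effect and ±100 for the full control effect; nearly all actives have a fitted effect of over 60% in size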
# Glutaminase kidney isoform, mitochondrial (Homo sapiens), sequence (O94925 whole entry, looked up, canonical isoform): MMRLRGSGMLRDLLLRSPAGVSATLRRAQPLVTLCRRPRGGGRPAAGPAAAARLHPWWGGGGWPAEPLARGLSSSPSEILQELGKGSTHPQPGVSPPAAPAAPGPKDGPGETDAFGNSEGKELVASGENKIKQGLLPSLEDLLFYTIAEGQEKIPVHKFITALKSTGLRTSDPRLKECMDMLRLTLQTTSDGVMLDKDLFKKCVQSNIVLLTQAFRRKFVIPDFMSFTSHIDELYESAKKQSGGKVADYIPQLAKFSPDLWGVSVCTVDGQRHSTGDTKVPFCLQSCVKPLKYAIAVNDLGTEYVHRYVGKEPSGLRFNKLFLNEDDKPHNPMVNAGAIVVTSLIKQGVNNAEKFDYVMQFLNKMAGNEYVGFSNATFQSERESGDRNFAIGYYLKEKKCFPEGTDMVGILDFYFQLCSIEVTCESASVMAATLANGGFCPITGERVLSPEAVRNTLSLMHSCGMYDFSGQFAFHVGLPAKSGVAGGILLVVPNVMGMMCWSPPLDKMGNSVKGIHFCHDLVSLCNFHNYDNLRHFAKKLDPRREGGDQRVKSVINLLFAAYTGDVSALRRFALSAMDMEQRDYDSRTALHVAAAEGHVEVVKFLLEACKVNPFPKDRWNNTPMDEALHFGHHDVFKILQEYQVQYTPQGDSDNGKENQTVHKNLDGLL
# How it was run: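 hKGA; 45 mM KH2PO4 pH 8.2 + 0.02% Tween-20; cpd via pin tool; 1 mM Gln soln; GluOx/HRP/Amplex Red; RT 30 min; fluor. t0 & final.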
# [10] = qHTS of Trypanosoma Brucei Inhibitors: LOPAC Validation (AID 624147); settings: purified enzyme assay, luminescence, 45 min; series mostly up to 57.5 µM; note: 0% is about no effect
# How it was run: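 Assay buffer: 50 mM TEA pH 7.2, 100 mM KCl, 10 mM MgCl2, 0.05% BSA, 0.01% Tween-20. Pyruvate kinase from T. brucei plus substrate met compound, then ADP (130 uM final). Luminescence was read post 45 min RT.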
# [11] = target: Glucagon-like peptide 1 receptor (Homo sapiens) (UniProt P43220); test: qHTS of GLP-1 Receptor Agonists: LOPAC Validation (AID 624148); settings: GLP-1R agonist cell assay; series mostly up to 46.1 µM;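 note: 0% is about no effect; higher luminescence signal means agonism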
# Glucagon-like peptide 1 receptor (Homo sapiens), sequence (P43220 whole entry, looked up): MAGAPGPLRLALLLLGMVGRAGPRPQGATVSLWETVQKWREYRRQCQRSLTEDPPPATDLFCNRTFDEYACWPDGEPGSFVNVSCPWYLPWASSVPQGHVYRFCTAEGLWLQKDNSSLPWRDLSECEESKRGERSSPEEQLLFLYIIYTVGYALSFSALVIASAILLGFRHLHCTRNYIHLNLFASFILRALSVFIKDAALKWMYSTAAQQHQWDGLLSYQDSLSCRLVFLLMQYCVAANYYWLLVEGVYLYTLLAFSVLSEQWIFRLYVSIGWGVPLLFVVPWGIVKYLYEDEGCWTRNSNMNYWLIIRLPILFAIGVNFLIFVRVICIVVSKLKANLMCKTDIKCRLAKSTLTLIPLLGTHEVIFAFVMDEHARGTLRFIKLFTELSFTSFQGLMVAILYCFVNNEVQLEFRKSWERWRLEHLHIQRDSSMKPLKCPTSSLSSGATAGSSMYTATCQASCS
# How it was run: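 HEK293 cells stably co-expressing a cAMP-responsive luciferase reporter and a hypersensitive GLP-1R were plated 12 h at 37 °C and exposed to compounds for 4-6 hr at 37 °C, 5% CO2. Luminescence was read 12 min after adding detection reagent.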
# [12] = HTS Assay for Allosteric Antagonists of the Human D2 Dopamine Receptor: Hit Validation in HTRF (AID 624455); settings: Cells stably expressing D1 dopamine receptor, inhibition mode; series mostly up to 46.1 µM;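 note: stable D1 dopamine receptor cell line scored for blocking the D1 response; % is set by controls: 0 for no effect and ±100 for the full control effect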
# How it was run: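 Signal from an HTRF read-out in D1-expressing stable cells gave hit activity as inhibition of the D1 response.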
# [13] = qHTS of Nrf2 Activators: LOPAC Validation (AID 624149); settings: Nrf2/ARE reporter cell assay; series mostly up to 46.1 µM; note: 0% is about no effect
# How it was run: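 ARE reporter activation measured in AREc32 firefly luciferase cells after 24 hr compound exposure; Steady-Glo luminescence.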
smiles,measurement,setting,value
CCCCCCCCCC(CC)c1ccc(S(=O)(=O)O)cc1 (configuration not stated),max response,[1],4.12% and -4.98%
same,activity change % (negative = inhibition),[2],6.11% and -12%
same,Potency,[3],inactive
same,Potency,[4],inactive
same,Potency,[5],inactive
same,Potency,[6],inactive
C=CC(=O)NCNC(=O)C=C,max response,[1],10.7% and -13.1%
same,activity change % (negative = inhibition),[2],-12.9% and 1.41%
same,Potency,[3],inactive
same,Potency,[4],inactive
same,Potency,[7],37.6 µM (active) and 30.6 µM (active)
same,activation,[8],-3.11% and -4.69%
CC(C)(O)C(=O)Nc1ccc([N+](=O)[O-])c(C(F)(F)F)c1,max response,[1],-2.4%
same,activity change % (negative = inhibition),[2],23.5%
same,Potency,[3],inactive
same,Potency,[7],66.8 µM (active)
same,activation,[8],4.44%
O=S(=O)(c1ccc(Cl)cc1)c1ccc(Cl)cc1,max response,[1],-23.5% and -4.94% and -14.2%
same,activity change % (negative = inhibition),[2],9.09% and 5.78% and 14.1%
same,Potency,[3],44.7 µM (active)
same,Potency,[4],inactive
same,Potency,[7],66.8 µM (active)
same,activation,[8],-0.565% and -3.02% and 0.243%
COCCOCCO,max response,[1],-11.3% and -22%
same,activity change % (negative = inhibition),[2],1.33% and -16.2%
same,Potency,[4],inactive
same,Potency,[7],inactive
Nc1ccc([N+](=O)[O-])cc1,max response,[1],-12.6%
same,activity change % (negative = inhibition),[2],-27.9%
same,Potency,[3],inactive
same,Potency,[4],inactive
same,activation,[8],0.0042%
CC(C)Oc1cccc(NC(=O)c2ccccc2C(F)(F)F)c1,max response,[1],-12.2%
same,activity change % (negative = inhibition),[2],-3.3%
same,Potency,[4],inactive
same,activation,[8],-2.47%
CCCCOC(=O)c1ccccc1C(=O)OCc1ccccc1,max response,[1],2.44% and -9.61%
same,activity change % (negative = inhibition),[2],11.3%
same,Potency,[4],inactive
same,Potency,[7],inactive
same,activation,[8],1.28% and 1.63%
CC(C)(C)C(O)C(Oc1ccc(Cl)cc1)n1cncn1 (configuration not stated),max response,[1],-0.566%
same,activity change % (negative = inhibition),[2],-8.05%
same,Potency,[4],inactive
same,Potency,[7],inactive
same,activation,[8],-1.72%
CCCCCCCCCCCCCCCC[N+](C)(C)C,max response,[1],-2.56%
same,Potency,[3],inactive
same,Potency,[4],inactive
same,Potency,[6],8.09 µM (active)
Nc1ccc(Cl)cc1N,max response,[1],-1.75% and 0.323%
same,activity change % (negative = inhibition),[2],-20.8%
same,Potency,[3],39.8 µM (active)
same,Potency,[4],3.32 µM (active)
same,Potency,[7],4.22 µM (active) and 27.3 µM (active)
same,activation,[8],1.69% and 0.406%
OCCCBr,max response,[1],-5.03%
same,activity change % (negative = inhibition),[2],-1.82%
same,Potency,[3],inactive
same,Potency,[4],inactive
same,activation,[8],1.31%
ClC1=C(Cl)[C@]2(Cl)[C@@H]3[C@@H]4C[C@@H]([C@H]5O[C@@H]45)[C@@H]3[C@@]1(Cl)C2(Cl)Cl,max response,[1],-14.7%
same,activity change % (negative = inhibition),[2],-14.5%
same,Potency,[4],inactive
same,Potency,[7],54.5 µM (active)
same,activation,[8],-1.42%
CCCCC(CC)COC(=O)c1ccccc1C(=O)OCC(CC)CCCC (configuration not stated),max response,[1],9.66% and 2.99%
same,activity change % (negative = inhibition),[2],-25.5% and -4.42%
same,Potency,[3],inactive
same,Potency,[4],inactive
same,activation,[8],-3.4% and 2.22%
COC(C)(C)CCCC(C)C/C=C/C(C)=C/C(=O)OC(C)C (configuration not stated),max response,[1],-11.7% and -5.86%
same,activity change % (negative = inhibition),[2],-7.54% and 20%
same,Potency,[3],inactive
same,Potency,[4],inactive
same,Potency,[5],inactive
same,Potency,[7],48.6 µM (active) and 66.8 µM (active)
same,activation,[8],-4.75% and -1.61%
Nc1ccc(Cl)cc1,max response,[1],-9.24%
same,activity change % (negative = inhibition),[2],5.44%
same,Potency,[3],inactive
same,Potency,[4],inactive
same,activation,[8],-2.94%
O=[N+]([O-])/N=C1\NCCN1Cc1ccc(Cl)nc1,max response,[1],-0.806%
same,Potency,[3],inactive
same,Potency,[7],inactive
NC1=NC(=O)N2CC12 (configuration not stated),Potency,[3],inactive
same,Potency,[4],inactive
same,Potency,[5],inactive
same,Potency,[6],inactive
Clc1ccc(C(c2ccc(Cl)cc2)n2cc[n+](CC(OCc3ccc(Cl)cc3Cl)c3ccc(Cl)cc3Cl)c2)cc1 (configuration not stated),Potency,[3],11.2 µM (active)
c1ccc2occc2c1,activity change % (negative = inhibition),[2],-0.0158% and 0.269%
CCCN(CCC)[C@@H]1CCc2ccc(O)cc2C1,Potency,[3],2.51 µM (active)
same,Potency,[9],inactive
same,outcome,[10],inactive
NC(=NCCC[C@H](N)C(=O)O)N[N+](=O)[O-],Potency,[3],inactive
same,Potency,[9],inactive
same,outcome,[10],inactive
same,outcome,[11],inactive
same,Potency,[12],inactive
O=C(Nc1ccccc1-c1ccc(Cl)cc1)c1cccnc1Cl,max response,[1],-14.2%
same,Potency,[4],inactive
same,activation,[8],-6.13%
CC(=O)[C@H]1CCC2C3CC[C@H]4C[C@H](O)CC[C@]4(C)C3CC[C@@]21C (some centres not stated),Potency,[3],inactive
same,Potency,[9],inactive
same,outcome,[10],inactive
same,outcome,[13],inactive
